Reference: publication PMC11006913
Where a chain is given by its changes, count along the chain named.

Experiments:
Test in all cases: PBM; 200 nM protein, PBS
Settings in all cases: dsDNA, one strand shown
[1] = molecular target: HOXC9 (Homo sapiens, UniProt P31274 178-260, K195R)
[2] = molecular target: HOXC9 (Homo sapiens, UniProt P31274 178-260)
[3] = molecular target: ALX3 (Homo sapiens, UniProt O95076 139-225, N203Q)
[4] = molecular target: HOXD13 (Homo sapiens, UniProt P35453 263-343, T313R)
[5] = molecular target: HOXC9 (Homo sapiens, UniProt P31274 178-260, R193K)
[6] = molecular target: HOXD13 (Homo sapiens, UniProt P35453 263-343)
[7] = molecular target: ALX3 (Homo sapiens, UniProt O95076 139-225)
[8] = molecular target: PROP1 (Homo sapiens, UniProt O75360 56-141)
[9] = molecular target: PROP1 (Homo sapiens, UniProt O75360 56-141, R99H)
[10] = molecular target: ALX3 (Homo sapiens, UniProt O95076 139-225, L168Q)
[11] = molecular target: HOXD13 (Homo sapiens, UniProt P35453 263-343, T313A)
[12] = molecular target: HOXC9 (Homo sapiens, UniProt P31274 178-260, R222W)
[13] = molecular target: ALX3 (Homo sapiens, UniProt O95076 139-225, L168V)
[14] = molecular target: PROP1 (Homo sapiens, UniProt O75360 56-141, F88S)
[15] = molecular target: ALX3 (Homo sapiens, UniProt O95076 139-225, N203S)
[16] = molecular target: T1, NKX2-6 (Homo sapiens, UniProt A6NCS4 118-204, R150C)
T1 sequence: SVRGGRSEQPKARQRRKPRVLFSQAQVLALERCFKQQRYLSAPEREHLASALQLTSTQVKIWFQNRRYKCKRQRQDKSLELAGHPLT

[17] = molecular target: ALX1 (Homo sapiens, UniProt Q15699 118-204, L144V)
[18] = molecular target: ALX1 (Homo sapiens, UniProt Q15699 118-204, L144R)
[19] = molecular target: ALX1 (Homo sapiens, UniProt Q15699 118-204)
[20] = molecular target: T2, NKX2-6 (Homo sapiens, UniProt A6NCS4 118-204)
T2 sequence: T1 sequence with C33R

[21] = molecular target: T3, NKX2-6 (Homo sapiens, UniProt A6NCS4 118-204, F151L)
T3 sequence: T1 sequence with C33R, F34L

[22] = molecular target: VAX1 (Homo sapiens, UniProt Q5SQQ9 86-172)
[23] = molecular target: VAX1 (Homo sapiens, UniProt Q5SQQ9 86-172, T142I)
[24] = molecular target: VAX1 (Homo sapiens, UniProt Q5SQQ9 86-172, K157R)
Chain of VAX1 (Homo sapiens, UniProt Q5SQQ9 86-172, K157R) (Q5SQQ9 86-172 K157R): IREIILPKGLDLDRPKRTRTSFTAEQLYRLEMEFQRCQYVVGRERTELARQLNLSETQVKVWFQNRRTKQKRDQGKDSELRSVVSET

Chain of HOXC9 (Homo sapiens, UniProt P31274 178-260, R193K) (P31274 178-260 R193K): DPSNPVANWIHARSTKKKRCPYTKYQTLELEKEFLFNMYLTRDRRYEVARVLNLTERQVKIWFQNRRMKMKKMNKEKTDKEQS
Chain of HOXC9 (Homo sapiens, UniProt P31274 178-260) (P31274 178-260): as the sequence (P31274 178-260 R193K) above, with K16R counted along it
Chain of HOXC9 (Homo sapiens, UniProt P31274 178-260, K195R) (P31274 178-260 K195R): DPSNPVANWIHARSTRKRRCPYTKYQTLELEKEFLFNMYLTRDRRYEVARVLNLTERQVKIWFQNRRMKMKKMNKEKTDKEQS
Chain of HOXC9 (Homo sapiens, UniProt P31274 178-260, R222W) (P31274 178-260 R222W): as the sequence (P31274 178-260 R193K) above, with K16R, R45W counted along it
Chain of ALX3 (Homo sapiens, UniProt O95076 139-225) (O95076 139-225): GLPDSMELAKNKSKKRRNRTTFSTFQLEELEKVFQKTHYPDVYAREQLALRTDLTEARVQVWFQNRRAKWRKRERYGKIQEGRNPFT
Chain of PROP1 (Homo sapiens, UniProt O75360 56-141) (O75360 56-141): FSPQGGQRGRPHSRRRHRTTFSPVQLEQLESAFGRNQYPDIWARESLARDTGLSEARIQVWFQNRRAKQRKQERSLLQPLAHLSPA
Chain of ALX3 (Homo sapiens, UniProt O95076 139-225, N203Q) (O95076 139-225 N203Q): as the sequence (O95076 139-225) above, with N65Q counted along it
Chain of PROP1 (Homo sapiens, UniProt O75360 56-141, F88S) (O75360 56-141 F88S): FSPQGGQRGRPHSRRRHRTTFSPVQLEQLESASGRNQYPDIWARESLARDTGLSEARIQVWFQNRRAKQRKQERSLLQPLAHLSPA
Chain of ALX3 (Homo sapiens, UniProt O95076 139-225, L168V) (O95076 139-225 L168V): as the sequence (O95076 139-225) above, with L30V counted along it
Chain of PROP1 (Homo sapiens, UniProt O75360 56-141, R99H) (O75360 56-141 R99H): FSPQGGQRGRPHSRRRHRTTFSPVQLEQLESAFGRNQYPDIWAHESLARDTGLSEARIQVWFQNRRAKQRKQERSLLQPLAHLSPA
Chain of ALX3 (Homo sapiens, UniProt O95076 139-225, N203S) (O95076 139-225 N203S): as the sequence (O95076 139-225) above, with N65S counted along it
Chain of ALX3 (Homo sapiens, UniProt O95076 139-225, L168Q) (O95076 139-225 L168Q): as the sequence (O95076 139-225) above, with L30Q counted along it
Chain of VAX1 (Homo sapiens, UniProt Q5SQQ9 86-172) (Q5SQQ9 86-172): as the sequence (Q5SQQ9 86-172 K157R) above, with R72K counted along it
Chain of ALX1 (Homo sapiens, UniProt Q15699 118-204, L144R) (Q15699 118-204 L144R): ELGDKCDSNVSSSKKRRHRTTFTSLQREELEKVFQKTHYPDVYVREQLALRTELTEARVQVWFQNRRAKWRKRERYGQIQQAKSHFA
Chain of ALX1 (Homo sapiens, UniProt Q15699 118-204) (Q15699 118-204): as the sequence (Q15699 118-204 L144R) above, with R27L counted along it
Chain of HOXD13 (Homo sapiens, UniProt P35453 263-343) (P35453 263-343): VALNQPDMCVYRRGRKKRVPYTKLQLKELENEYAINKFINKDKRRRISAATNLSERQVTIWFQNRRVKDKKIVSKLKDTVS
Chain of ALX1 (Homo sapiens, UniProt Q15699 118-204, L144V) (Q15699 118-204 L144V): as the sequence (Q15699 118-204 L144R) above, with R27V counted along it
Chain of HOXD13 (Homo sapiens, UniProt P35453 263-343, T313A) (P35453 263-343 T313A): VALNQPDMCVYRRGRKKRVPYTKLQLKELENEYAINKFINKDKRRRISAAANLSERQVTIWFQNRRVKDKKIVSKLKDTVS
Chain of HOXD13 (Homo sapiens, UniProt P35453 263-343, T313R) (P35453 263-343 T313R): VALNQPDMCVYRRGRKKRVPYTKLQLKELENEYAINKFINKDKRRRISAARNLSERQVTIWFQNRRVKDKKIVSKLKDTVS
Chain of VAX1 (Homo sapiens, UniProt Q5SQQ9 86-172, T142I) (Q5SQQ9 86-172 T142I): as the sequence (Q5SQQ9 86-172 K157R) above, with T57I, R72K counted along it

Sequence: CCCCCCTC
- binding signal [1]: 9.44 upbm affinity estimate (log intensity, higher = more binding, comparable within an allelic series)
- binding signal [2]: 9.34 upbm affinity estimate (log intensity, higher = more binding, comparable within an allelic series)
- binding signal [3]: 7.49 upbm affinity estimate (log intensity, higher = more binding, comparable within an allelic series)
- binding signal [4]: 8.92 upbm affinity estimate (log intensity, higher = more binding, comparable within an allelic series)
- binding signal [5]: 9.54 upbm affinity estimate (log intensity, higher = more binding, comparable within an allelic series)
- binding signal [6]: 9.09 upbm affinity estimate (log intensity, higher = more binding, comparable within an allelic series)
- binding signal [7]: 7.67 upbm affinity estimate (log intensity, higher = more binding, comparable within an allelic series)
- binding signal [8]: 6.57 upbm affinity estimate (log intensity, higher = more binding, comparable within an allelic series)
- binding signal [9]: 6.41 upbm affinity estimate (log intensity, higher = more binding, comparable within an allelic series)
- binding signal [10]: 7.57 upbm affinity estimate (log intensity, higher = more binding, comparable within an allelic series)
- binding signal [11]: 9.19 upbm affinity estimate (log intensity, higher = more binding, comparable within an allelic series)
- binding signal [12]: 9.27 upbm affinity estimate (log intensity, higher = more binding, comparable within an allelic series)
- binding signal [13]: 7.44 upbm affinity estimate (log intensity, higher = more binding, comparable within an allelic series)
- binding signal [14]: 5.9 upbm affinity estimate (log intensity, higher = more binding, comparable within an allelic series)
- binding signal [15]: 7.51 upbm affinity estimate (log intensity, higher = more binding, comparable within an allelic series)

Sequence: CTATAGAA
- binding signal [1]: 11.1 upbm affinity estimate (log intensity, higher = more binding, comparable within an allelic series)
- binding signal [2]: 11 upbm affinity estimate (log intensity, higher = more binding, comparable within an allelic series)
- binding signal [5]: 11.1 upbm affinity estimate (log intensity, higher = more binding, comparable within an allelic series)

Sequence: CCGGGTAC
- binding signal [1]: 9.59 upbm affinity estimate (log intensity, higher = more binding, comparable within an allelic series)
- binding signal [16]: 9.58 upbm affinity estimate (log intensity, higher = more binding, comparable within an allelic series)
- binding signal [2]: 9.74 upbm affinity estimate (log intensity, higher = more binding, comparable within an allelic series)
- binding signal [17]: 6.43 upbm affinity estimate (log intensity, higher = more binding, comparable within an allelic series)
- binding signal [5]: 9.61 upbm affinity estimate (log intensity, higher = more binding, comparable within an allelic series)
- binding signal [18]: 6.2 upbm affinity estimate (log intensity, higher = more binding, comparable within an allelic series)
- binding signal [12]: 9.63 upbm affinity estimate (log intensity, higher = more binding, comparable within an allelic series)
- binding signal [19]: 6.38 upbm affinity estimate (log intensity, higher = more binding, comparable within an allelic series)

Sequence: CCTCTCCA
- binding signal [1]: 9.58 upbm affinity estimate (log intensity, higher = more binding, comparable within an allelic series)
- binding signal [2]: 9.63 upbm affinity estimate (log intensity, higher = more binding, comparable within an allelic series)
- binding signal [20]: 11.5 upbm affinity estimate (log intensity, higher = more binding, comparable within an allelic series)
- binding signal [5]: 9.69 upbm affinity estimate (log intensity, higher = more binding, comparable within an allelic series)
- binding signal [21]: 9.51 upbm affinity estimate (log intensity, higher = more binding, comparable within an allelic series)
- binding signal [12]: 9.7 upbm affinity estimate (log intensity, higher = more binding, comparable within an allelic series)

Sequence: CCTCCCAG
- binding signal [1]: 9.59 upbm affinity estimate (log intensity, higher = more binding, comparable within an allelic series)
- binding signal [2]: 9.7 upbm affinity estimate (log intensity, higher = more binding, comparable within an allelic series)
- binding signal [3]: 7.74 upbm affinity estimate (log intensity, higher = more binding, comparable within an allelic series)
- binding signal [5]: 9.59 upbm affinity estimate (log intensity, higher = more binding, comparable within an allelic series)
- binding signal [7]: 7.69 upbm affinity estimate (log intensity, higher = more binding, comparable within an allelic series)
- binding signal [22]: 7.07 upbm affinity estimate (log intensity, higher = more binding, comparable within an allelic series)
- binding signal [10]: 7.76 upbm affinity estimate (log intensity, higher = more binding, comparable within an allelic series)
- binding signal [12]: 9.67 upbm affinity estimate (log intensity, higher = more binding, comparable within an allelic series)
- binding signal [13]: 7.74 upbm affinity estimate (log intensity, higher = more binding, comparable within an allelic series)
- binding signal [23]: 7.13 upbm affinity estimate (log intensity, higher = more binding, comparable within an allelic series)
- binding signal [15]: 7.72 upbm affinity estimate (log intensity, higher = more binding, comparable within an allelic series)
- binding signal [24]: 6.95 upbm affinity estimate (log intensity, higher = more binding, comparable within an allelic series)

Sequence: ATGAACTA
- binding signal [1]: 10.9 upbm affinity estimate (log intensity, higher = more binding, comparable within an allelic series)
- binding signal [2]: 10.9 upbm affinity estimate (log intensity, higher = more binding, comparable within an allelic series)
- binding signal [5]: 10.9 upbm affinity estimate (log intensity, higher = more binding, comparable within an allelic series)

Sequence: TAAGAATA
- binding signal [1]: 10.9 upbm affinity estimate (log intensity, higher = more binding, comparable within an allelic series)
- binding signal [2]: 10.8 upbm affinity estimate (log intensity, higher = more binding, comparable within an allelic series)
- binding signal [5]: 10.9 upbm affinity estimate (log intensity, higher = more binding, comparable within an allelic series)

Sequence: TAAAGTGA
- binding signal [1]: 11.3 upbm affinity estimate (log intensity, higher = more binding, comparable within an allelic series)
- binding signal [2]: 11.4 upbm affinity estimate (log intensity, higher = more binding, comparable within an allelic series)
- binding signal [5]: 11.4 upbm affinity estimate (log intensity, higher = more binding, comparable within an allelic series)

Sequence: CTGGACGC
- binding signal [1]: 9.6 upbm affinity estimate (log intensity, higher = more binding, comparable within an allelic series)
- binding signal [2]: 9.69 upbm affinity estimate (log intensity, higher = more binding, comparable within an allelic series)
- binding signal [5]: 9.69 upbm affinity estimate (log intensity, higher = more binding, comparable within an allelic series)
- binding signal [8]: 6.69 upbm affinity estimate (log intensity, higher = more binding, comparable within an allelic series)
- binding signal [9]: 6.62 upbm affinity estimate (log intensity, higher = more binding, comparable within an allelic series)
- binding signal [12]: 9.74 upbm affinity estimate (log intensity, higher = more binding, comparable within an allelic series)
- binding signal [14]: 6.59 upbm affinity estimate (log intensity, higher = more binding, comparable within an allelic series)

Sequence: CGTAAAGA
- binding signal [1]: 11.1 upbm affinity estimate (log intensity, higher = more binding, comparable within an allelic series)
- binding signal [2]: 11.2 upbm affinity estimate (log intensity, higher = more binding, comparable within an allelic series)
- binding signal [5]: 11.2 upbm affinity estimate (log intensity, higher = more binding, comparable within an allelic series)

Sequence: CCGGAAGG
- binding signal [1]: 9.63 upbm affinity estimate (log intensity, higher = more binding, comparable within an allelic series)
- binding signal [2]: 9.81 upbm affinity estimate (log intensity, higher = more binding, comparable within an allelic series)
- binding signal [5]: 9.73 upbm affinity estimate (log intensity, higher = more binding, comparable within an allelic series)
- binding signal [12]: 9.78 upbm affinity estimate (log intensity, higher = more binding, comparable within an allelic series)

Sequence: CATTTAGA
- binding signal [1]: 11.1 upbm affinity estimate (log intensity, higher = more binding, comparable within an allelic series)
- binding signal [2]: 11.1 upbm affinity estimate (log intensity, higher = more binding, comparable within an allelic series)
- binding signal [5]: 11.3 upbm affinity estimate (log intensity, higher = more binding, comparable within an allelic series)

Sequence: CCCCAGCC
- binding signal [1]: 9.49 upbm affinity estimate (log intensity, higher = more binding, comparable within an allelic series)
- binding signal [2]: 9.68 upbm affinity estimate (log intensity, higher = more binding, comparable within an allelic series)
- binding signal [5]: 9.69 upbm affinity estimate (log intensity, higher = more binding, comparable within an allelic series)
- binding signal [12]: 9.68 upbm affinity estimate (log intensity, higher = more binding, comparable within an allelic series)
